Sampled rows, rich in hits. Any-hit rate of the full collection: about 3.1%.
Pin1 inhibitor – inhibitors of human Pin1. Q13526. Pin1 FP peptide displacement, HiFluor488, 10 min. Potency, µM (series often up to 115 µM), most hits filed as inhibitors. 390,000 compounds, 0.009% hits; active = well fitted inhibition curve with a large enough effect in the polarisation, with a control signal flat, not every such curve was filed as active; inconclusive = small, poorly fitted or top-dose-only effect, or effect the other way, or a change in a side signal; inactive = no such curve, though single readings can be large or run the other way; the % refers to the polarisation
Target sequence (Q13526 whole entry, looked up): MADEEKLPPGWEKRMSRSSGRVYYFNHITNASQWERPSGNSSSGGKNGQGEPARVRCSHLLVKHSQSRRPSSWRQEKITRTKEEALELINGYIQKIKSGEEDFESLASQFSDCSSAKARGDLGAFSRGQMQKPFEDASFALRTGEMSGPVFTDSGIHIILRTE
PLK1 PBD inh – PLK1 (human) polo-box domain binding inhibition | P53350 | Plk1 PBD binding of FITC phosphopeptide, fluorescence polarization | Potency, µM, most hits filed as inhibitors | 360,000 compounds, 2.8% hits; also: series mostly up to about 57 µM; nearly all actives have a fitted effect of over 65% in size
TDP1 block – TDP1 (human) enzyme inhibition; Q9NUW8; recombinant TDP1, AlphaScreen DNA substrate cleavage; Potency, µM (series often up to 130 µM), most hits filed as inhibitors; 350,000 compounds, 0.28% hits; AID 485290; also: nearly all actives have a fitted effect of over 40% in size
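Steps: enzyme plus compound, 15 min RT; add biotin/phosphotyrosine-FITC oligonucleotide (15 nM final), react 5 min; add donor/acceptor beads (10 ug/ml final), 10 min; read AlphaScreen. Tdp1 at 1 nM final.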
VDR inhibitor – inhibitors of human vitamin D receptor | VDR-SRC2-3 peptide fluorescence polarization, 2 h | Potency, µM, most hits filed as inhibitors | 400,000 compounds, 0.93% hits | AID 504847
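Measured by FP: displacement of SRC2-3 coactivator peptide from VDR by library compounds, following a two-hour ambient incubation.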
ASM inhibitor – human S-ASM enzyme inhibition; P17405; placental ASM, HMU-PC fluorogenic substrate, 60 min; Potency, µM (highest dose often 57.5 µM), hits mostly inhibitors; 340,000 compounds, 0.006% hits; AID 504937
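Human placenta-derived ASM preincubated with compound 10 min at room temperature, then reacted with 9 uM (final) fluorogenic HMU-PC substrate for 60 min at 37 C. Stop solution raises pH to 10; fluorescence read at Ex 386/Em 447 nm.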
Tb PFK block – blocks T. brucei phosphofructokinase. O15648. T. brucei PFK, ADP-Glo luminescence. Potency, µM (titrated, usually from 57.5 µM), most hits filed as inhibitors. 330,000 compounds, 0.17% hits. AID 485367; also: nearly all actives have a fitted effect of over 60% in size
Target sequence (O15648 whole entry, looked up): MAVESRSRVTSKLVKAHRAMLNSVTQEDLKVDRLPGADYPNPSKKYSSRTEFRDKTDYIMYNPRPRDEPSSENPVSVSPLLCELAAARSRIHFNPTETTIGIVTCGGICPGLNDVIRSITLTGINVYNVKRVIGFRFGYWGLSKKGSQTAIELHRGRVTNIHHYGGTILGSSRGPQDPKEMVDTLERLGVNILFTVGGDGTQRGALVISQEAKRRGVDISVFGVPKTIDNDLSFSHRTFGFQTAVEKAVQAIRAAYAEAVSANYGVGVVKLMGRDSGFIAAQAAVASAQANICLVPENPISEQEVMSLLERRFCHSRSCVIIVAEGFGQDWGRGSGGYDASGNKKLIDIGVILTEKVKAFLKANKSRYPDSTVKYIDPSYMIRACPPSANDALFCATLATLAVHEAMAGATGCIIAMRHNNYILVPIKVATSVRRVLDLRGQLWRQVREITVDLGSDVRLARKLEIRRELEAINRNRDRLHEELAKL
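ADP-Glo luminescence quantified ADP after 45 min at room temperature, with 1.25 nM T. brucei PFK, 0.1 mM ATP and 0.5 mM fructose-6-phosphate in pH 8.0 TEA buffer. qHTS titrations up to 57 µM; curves classified by quality.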
A number is an active result; i = inactive; ? = inconclusive; nt = no result given; ! = not confirmed by another sample; [ ] = another dose, or the depositor's remark. Unless noted, calls follow the shape of the dose curve; as a rule, active = well fitted curve in the direction sought with a large enough effect; inconclusive = small, poorly fitted or top-dose-only effect, or another doubt; inactive = no such curve, though single readings can be large; an effect the other way counts as inactive or inconclusive.

SMILES	Pin1 inhibitor	PLK1 PBD inh	TDP1 block	VDR inhibitor	ASM inhibitor	Tb PFK block
O=C1CC(c2ccccc2)Oc2cc(O)cc(O)c21 (stereo not drawn)	?	i	nt	i	i	i
O=C(N/N=C/c1ccc(-c2ccc(S(=O)(=O)Nc3ncccn3)cc2)o1)c1cc2ccccc2cc1O	?	27µM	nt	i	i	i
Cc1ccc2c(c1)C(=C(C#N)C#N)C(=O)N2CCN1CCOCC1	i	12µM	nt	79µM	i	i
CN(C)c1ccc(N=Cc2nc(-c3ccccc3)oc2OC(=O)c2cccc(Br)c2)cc1	i	i	i	?	i	i
CC(C(=O)N1CCCCC1)N(C)CC(=O)Nc1ccc(F)c(F)c1F (stereo not drawn)	nt	i	nt	nt	nt	nt
CCN(CC)S(=O)(=O)c1ccc2oc(SCC(=O)Nc3cc(C)on3)nc2c1	i	6µM	i	?	i	i
CCn1nc(C)c2c(-c3ccccc3)cc(=O)n(C(C)C(=O)NCCC(C)C)c21 (stereo not drawn)	i	nt	i	i	nt	nt
Cc1cc(C)nc(NS(=O)(=O)c2ccc(N=Cc3c(C)[nH]n(-c4ccccc4)c3=O)cc2)n1	i	27µM	i	?	i	i
CN1CC=C2C(C#N)=C(N)C(C#N)(C#N)[C@H](c3ccoc3)[C@H]2C1	?	15µM	nt	?	i	i
COc1ccccc1N1CCN(Cc2cc(=O)c(OCC(=O)NC(C)C)co2)CC1	i	9.5µM	i	?	i	i
N#CC1=C(S)N(c2ccccc2)C(c2ccc(-c3ccccc3Cl)o2)NC1=O (stereo not drawn)	i	19µM	i	40µM	i	i
O=C(Nc1cc(C(F)(F)F)ccc1N1CCOCC1)c1c(F)c(F)c(F)c(F)c1F	i	30µM	i	i	i	i
Cc1cccc(CNc2nc(-c3c(C)noc3C)nc3ccccc23)c1	nt	nt	i	i	nt	nt
Cc1cc(C)cc(C(=O)N/N=C/c2ccoc2)c1	i	i	i	i	i	i
COc1cccc(NC(=O)C(=O)NCCc2csc(-c3ccc(C)cc3)n2)c1	i	nt	i	i	nt	nt
CCOc1ccccc1NC(=O)Cn1nnc2sc3c(c2c1=O)CCC(C(C)(C)C)C3 (stereo not drawn)	i	nt	i	i	nt	nt
COc1cc(/C=C2\C(=N)N3N=C(S(C)(=O)=O)SC3=NC2=O)cc(OC)c1OCCOc1ccccc1C	nt	30µM	nt	?	i	i
COc1ccc(OCC(=O)Nc2ccc3c(c2)nc(CN2CCCC2)n3C)cc1	i	27µM	i	i	i	i
C#CCOc1c(Br)cc(/C=C2/C(=O)ON=C2C)cc1OC	i	2.7µM	nt	?	i	i
COc1ccc(CS(=O)(=O)/C(Cl)=C(/Cl)C(=O)Nc2ccc(OC)nc2)cc1	i	?	i	39.8µM	i	i
COCCCNC(=O)c1c(NC(=O)Cc2coc3c(C)c(C)ccc23)sc2c1CCCC2	i	nt	i	i	nt	nt
CCOc1ccccc1CN1CCc2nc(Nc3ccc4c(c3)OCCO4)ncc2C1	i	nt	i	i	nt	nt
COc1cc(CNc2ccc(N3CCCC3)cc2)cc(Cl)c1OC	i	21µM	i	5.6µM	i	i
CCn1ccnc1CN1CCc2c([nH]c3ccccc23)C1C1CCCCC1 (stereo not drawn)	i	27µM	i	?	i	i
CCCOc1ccc(CN2C(=O)C(=O)c3cccc(C)c32)cc1	i	nt	i	?	nt	nt
SMILES	Pin1 inhibitor	PLK1 PBD inh	TDP1 block	VDR inhibitor	ASM inhibitor	Tb PFK block
O=C(O)C1Nc2c(Cl)cc(Cl)cc2C2C=CCC12 (stereo not drawn)	?	7.5µM	nt	?	i	?
O=C(CC1SC(=O)N(c2ccccc2)C1=O)Nc1cccc2ccccc12 (stereo not drawn)	i	11µM	nt	45µM	i	i
Cc1nc2c(C(=O)NCCC3=CCCCC3)c[nH]n2c(=O)c1Cl	i	24µM	i	i	i	i
NC(=O)COC(=O)c1ccc(Cl)c(S(=O)(=O)N(Cc2ccccc2)c2ccc(Cl)cc2)c1	i	i	i	i	i	i
CCOc1ccc(NC(=O)Cn2cc(C(=O)CC)c3ccccc32)cc1	i	?	nt	79µM	i	i
COc1cccc(NC(=O)C2CCCN(c3nnc(-n4c(C)ccc4C)s3)C2)c1 (stereo not drawn)	i	nt	i	i	nt	nt
Cc1ccc(/C(N)=N/OC(=O)Cc2ccccc2)cc1	i	i	i	i	i	i
COc1ccc(-c2cc(C)no2)cc1S(=O)(=O)Nc1c(C)cc(C)cc1C	i	nt	i	i	nt	nt
CC1=CC2=NC(=O)CC(C)(C(=O)N(CC(=O)NC3CCCC3)c3ccccc3C)N2C=C1 (stereo not drawn)	i	29.9µM	nt	i	i	i
Cc1cc2oc(=O)cc(CN3CCCC3)c2cc1Cl	nt	i	nt	nt	nt	nt
Cc1ccccc1C(=O)Nc1nnc(S(=O)(=O)N(C)Cc2ccco2)s1	i	i	i	?	i	i
O=C1c2ccccc2NC(c2ccc(OCc3ccccc3)c(OCc3ccccc3)c2)N1Cc1ccco1 (stereo not drawn)	i	nt	i	i	nt	nt
CCOc1ccc(N2C(=O)CC(N3CCN(c4ccccc4F)CC3)C2=O)cc1 (stereo not drawn)	i	26.7µM	i	i	i	i
CC1=CC2=NC(=O)CC(C)(C(=O)N(CC(=O)NC3CCCC3)c3ccccc3F)N2C=C1 (stereo not drawn)	?	i	i	i	i	i
Cc1cc(NC(=O)CSc2nnnn2Cc2ccccc2)no1	i	21µM	i	i	i	i
O=C1NC(=S)SC1=Cc1ccccc1Cl	i	21µM	nt	?	i	nt
COc1ccc(C(c2c(C)[nH][nH]c2=O)c2c(C)[nH][nH]c2=O)cc1Br	i	23.8µM	i	?	i	i
CCN(C(=O)c1nn(-c2ccc(OC)c(Cl)c2)c(=O)c2c1c1ccccc1n2C)c1cc(OC)ccc1OC	i	nt	i	i	nt	nt
Cc1cc2cc3c(cc2nc1SCc1ccc(C(=O)O)cc1)OCCO3	i	30µM	i	i	i	i
Cc1ccc(-n2nc(CO)c(C(=O)NC(C)CCCc3ccccc3)n2)cc1 (stereo not drawn)	i	nt	i	i	nt	nt
CCc1cc2cc3c(cc2nc1SCC(=O)N1CCN(C(=O)c2ccco2)CC1)OCO3	i	i	i	i	i	i
COc1ccc(N2CC(O)=C(c3n(C)c4ccccc4[n+]3C)C2=N)cc1	i	27µM	i	i	i	i
O=c1c2[nH]c3cc(Br)sc3c2cnn1Cc1ccccc1F	i	nt	nt	nt	nt	nt
Cc1nc2ccn(Cc3ccco3)c(=O)c2cc1C(=O)Nc1ccc(F)cc1	i	nt	i	i	nt	nt
CCOC(=O)c1sc(NC(C)=O)nc1C	i	26.7µM	i	i	i	i
CC(=O)c1ccc(N2CCN(C(=O)c3nn(C)c4c3CS(=O)(=O)c3ccccc3-4)CC2)cc1	i	27µM	i	?	i	i
C=CCC(CC=C)(CNC(=O)C(=O)Nc1cccc(C(F)(F)F)c1)c1ccccc1	i	nt	i	i	nt	nt
COc1ccc(Br)cc1C(=O)NC(=S)Nc1ccc(Cl)c(C(=O)O)c1	?	12µM	i	i	i	i

Screening results: PubChem BioAssay, National Center for Advancing Translational Sciences (NCATS)
